Compounds with a hit are over-represented: about 2.4% of the library has one in this group of screens.
D2 antag: HTS Assay for Allosteric Antagonists of the Human D2 Dopamine Receptor: Primary Screen for Antagonists. D(2) dopamine receptor (Homo sapiens), P14416. HEK293 TREx D2 cells, calcium flux, dopamine EC80. inhibition, % at 10 µM. 2% of 340,000 active. AID 485344, 2010; in the data active = inhibition above about 30%; inactive = below that, where a call was filed
Target sequence (P14416 whole entry, looked up): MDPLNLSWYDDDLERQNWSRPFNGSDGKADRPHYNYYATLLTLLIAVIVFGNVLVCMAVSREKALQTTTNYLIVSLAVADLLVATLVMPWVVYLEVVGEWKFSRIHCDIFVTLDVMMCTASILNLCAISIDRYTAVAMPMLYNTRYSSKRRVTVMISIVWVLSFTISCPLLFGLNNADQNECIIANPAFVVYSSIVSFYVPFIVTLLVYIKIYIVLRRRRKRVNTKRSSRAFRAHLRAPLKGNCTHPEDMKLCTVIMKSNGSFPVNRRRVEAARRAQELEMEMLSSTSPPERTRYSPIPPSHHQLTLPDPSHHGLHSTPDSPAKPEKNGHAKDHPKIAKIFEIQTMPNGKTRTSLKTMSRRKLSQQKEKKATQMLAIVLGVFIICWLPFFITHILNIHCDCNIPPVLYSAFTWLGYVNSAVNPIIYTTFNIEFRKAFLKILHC
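In this primary screen, negative modulation is detected by tracking calcium flux after an EC80 dopamine challenge in inducible HEK293 T-REx D2 cells preexposed to test compound for 180 s.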
D2 PAM-1: Beta-Arrestin HTS for Positive Allosteric Modulators of the Human D2 Dopamine Receptor: Potentiators; D(2) dopamine receptor (Homo sapiens), P14416; 0.23% of 360,000 active; potentiation, % (no concentration beside the values); AID 624464, 2012; DiscoveRx D2 beta-arrestin cells, luminescence, 90 min; 100% = 57 uM dopamine signal; in the data active = potentiation above about 50%
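PathHunter D2 cells, attached overnight at 37 deg C, received compound in DMSO plus dopamine at EC20 (50 nM final) for 90 min at 37 deg C. Beta-arrestin recruitment was read as luminescence after 1 h with detection reagent at ambient temperature.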
D2 ag-1: HTS Assay for Allosteric Agonists of the Human D2 Dopamine Receptor: Primary Screen for Agonists. 0.53% of 340,000 active. D(2) dopamine receptor (Homo sapiens), P14416. HEK293 T-REx D2 cells, calcium flux agonist mode. activation, % at 2 µM;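 active = activation over 3 SD above normal in the single-dose calcium agonist read, cut at about 30% in these data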
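HEK293 Trex D2 cells, tetracycline-induced, o/n 30 C 5% CO2; no-wash Ca dye, RT 30–90 min; 10-cycle baseline, 23 nl cpd added, kinetic Ca read 180 s; agonist hits = positive Ca response.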
D2 ag-2: Beta-Arrestin HTS for Positive Allosteric Modulators of the Human D2 Dopamine Receptor: Agonists; 0.084% of 360,000 active; activation, % (concentration not given with the values); DiscoveRx PathHunter D2 beta-arrestin, luminescence, 90 min; 100% = 57 uM dopamine signal; AID 624465, 2012; D(2) dopamine receptor (Homo sapiens), P14416; in the data active = activation above about 40%
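DiscoveRx PathHunter D2 beta-arrestin cells (2,100/well) attached overnight, then compound-stimulated 90 min at 37 C in HBSS/10 mM HEPES/0.1% Tween-20 buffer; beta-galactosidase complementation read by luminescence after 1 h at ambient temperature. Dopamine 57 uM final (EC100) as control.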
D2 PAM-2: HTS Assay for Positive Allosteric Modulators of the Human D2 Dopamine Receptor: Primary Screen for Potentiators. AID 485347, 2010. D(2) dopamine receptor (Homo sapiens), P14416. potentiation, % at 10 µM. 0.34% of 340,000 active. HEK293 T-REx D2, calcium flux, EC20 dopamine potentiation;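 active = potentiation over 3 SD above the plate norm, cut at about 30% in these data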
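Primary screen. Calcium kinetics in induced HEK293 T-REx D2 cells: compound pre-addition 180 s, EC20 dopamine, 180 s more.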
Hits are given with their value; 0 = inactive; - = not tested or not shown.

SMILES	D2 antag	D2 PAM-1	D2 ag-1	D2 ag-2	D2 PAM-2
COc1cccc(Cn2c(=O)n(-c3cccc(Cl)c3)c(=O)c3c4c(sc32)CN(C(C)=O)CC4)c1	-	-	-	-	0
CCN1CCc2c(sc(NC(=O)CSc3ccccc3)c2-c2nc3ccccc3s2)C1	-	-	-	-	0
CCN(C(=O)c1cn(CC)c(=O)c2cc(OC)c(OC)cc12)c1ccccc1F	-	-	0	-	0
CN1CC[n+]2c(CN3C(=O)c4ccccc4C3=O)csc21	45	0	0	0	0
O=C(Nc1ccc2c(c1)OCO2)NC1CCN(Cc2ccccc2)CC1	46.4	0	0	0	0
O=C(c1cc(COc2ccc(F)cc2F)on1)N1CC[C@@H]2CCCC[C@H]2C1	0	64	0	0	0
COc1ccc(S(N)(=O)=O)cc1-c1nnc2c3ccccc3c(C)nn12	30	0	0	0	0
CN1CCN(/C=N/C2=C(C#N)C(c3ccccc3)C3=C(CC(C)(C)CC3=O)O2)CC1 (centres undefined)	0	0	0	0	36.4
COCCn1c(=S)[nH]c2cc(C(=O)NC(C)C)ccc2c1=O	0	0	0	0	0
C=CCn1c(CNC(=O)c2ccccc2F)nnc1SCc1nc2ccccc2c(=O)[nH]1	-	0	-	0	38
CCOC(=O)C1CCN(CCCSc2ccc(Cl)cc2)CC1	46.1	0	0	0	0
CCOC(=O)c1cccc(NC(=O)CCc2c(C)nn(-c3ccc(N4CCCCC4)nn3)c2C)c1	-	-	0	-	0
CCOc1ccc(S(=O)(=O)NCCc2csc(-c3ccc(Cl)cc3)n2)cc1	-	-	0	-	0
CC(C)n1cc(C(=O)c2ccccc2O)cc(C#N)c1=O	0	0	0	0	0
O=C(Nc1ccccc1)N1CCCc2ccccc21	0	0	0	0	47.0
O=C(c1ccc(Br)c([N+](=O)[O-])c1)N1CCN(Cc2ccccc2)CC1	0	0	0	0	0
CCOC(=O)N1CCN(S(=O)(=O)c2c(C)cc(C)cc2C)CC1	54	0	0	0	0
CC1CCN(CCCOc2ccc(Br)cc2Cl)CC1	47	0	0	0	0
Fc1ccc(C2Nc3cccc4cccc(c34)N2)cc1	0	0	0	0	0
Cn1nccc1NC(=O)Nc1ccc(Cl)cc1	43	0	0	0	0
CCCCCCn1c(=O)c(Cc2ccccc2)c(O)c2ccccc21	0	0	0	0	0
CCOc1ccccc1NC(=O)Cn1c(=O)n(Cc2ccc(OC)cc2)c(=O)c2oc3ccccc3c21	-	-	0	-	0
Cc1ccc(OC(=O)CSc2nnc(CNC(=O)c3ccccc3)o2)cc1	-	-	0	-	0
O=C(CSc1ccccn1)Nc1nonc1[N+](=O)[O-]	0	0	0	63	0
Cc1ccc(O)c(NC(=O)CCSc2nc(-c3ccco3)cc(C(F)(F)F)n2)c1	-	-	0	-	0
SMILES	D2 antag	D2 PAM-1	D2 ag-1	D2 ag-2	D2 PAM-2
C(=C\c1ccccc1)/CN1CCN(C(c2ccccc2)c2ccccc2)CC1	53	-	-	-	-
COCCN(C(=O)COC(=O)/C=C/c1ccc(C(F)(F)F)cc1)c1c(N)n(Cc2ccccc2)c(=O)[nH]c1=O	45	0	0	0	0
CC(=O)Nc1ccc(NC(=O)Nc2cccc(Cl)c2)cc1	0	0	0	0	0
COc1ccc(C(=O)NCCCn2ccnc2)cc1	0	0	0	0	0
COc1ccc2oc(=O)cc(CN3CCN(c4ccccc4F)CC3)c2c1	-	-	0	-	0
COC(=O)c1ccc(-n2c(/C=C/c3cc(OC)c(OC)c(OC)c3)nc3cc(Cl)ccc3c2=O)cc1	-	-	0	-	0
O=S(=O)(NCCc1c[nH]c2ccccc12)c1ccc(F)cc1	-	0	-	0	-
CS(=O)(=O)N(Cc1ccc(Cl)cc1)c1ccc(C(=O)NCC2CCCO2)cc1 (centres undefined)	0	0	0	0	0
CCCCNS(=O)(=O)c1ccc(NC(=O)Cc2ccc(OC)cc2)cc1	0	0	0	0	0
Cc1ccccc1NC(=O)C1CCN(C(=O)c2cnn(-c3ccccc3)c2-n2cccc2)CC1	-	-	0	-	0
O=C(NCc1ccc(F)cc1)C1CCN(S(=O)(=O)c2cccc3nonc23)CC1	0	0	0	0	32
CC(C)C(NS(=O)(=O)c1ccc2c(c1)oc(=O)n2C)C(=O)N1CCN(C2CCCCC2)CC1 (centres undefined)	31	0	0	0	0
CCSc1nnc2c(n1)OC1(CCCC1)Nc1ccccc1-2	39	0	0	0	0
COc1ccc2nc(NC(=O)Nc3ccccc3)sc2c1	0	0	0	0	0
CCOc1ccccc1-c1nc(Cn2c(=O)cc(C)c3c(C)nn(-c4ccccc4)c32)c(C)o1	-	-	0	-	0
Cc1cc(NC(=O)CCC(=O)N(CCC(C)C)C(C(=O)NC2CCCC2)c2ccccc2C)no1 (centres undefined)	51.5	0	0	0	0
COc1cc2[nH]cc(C(=O)NCCc3ccccc3)c(=O)c2cc1OC	0	0	0	0	39
CC(=O)OCCn1c2nc(=O)[nH]c(=O)c-2nc2cc(C)c(C)cc21	0	0	112	0	0
O=C(CCN1CCN(S(=O)(=O)c2ccc(Cl)cc2)CC1)Nc1ccccc1F	0	0	0	0	0
Cc1cc(C)cc(NC(=O)C2CCCN(c3nnc(C)c4c(C)n(-c5ccccc5)nc34)C2)c1 (centres undefined)	-	-	0	-	0
COCc1nc(-c2ccc(-c3ccccc3)nc2OC)no1	42	0	0	0	0
CNCCCC1c2ccccc2C=Cc2ccccc21	75	0	0	0	0
Cc1cc2c([nH]c3ccccc32)c2c1OC(C)(C)C=C2	43	0	0	0	0
CN(C)CCCNc1oc(-c2ccccc2Cl)nc1S(=O)(=O)c1ccc(F)cc1	34	0	0	0	0
O=C(Nc1ccc(F)cc1)NC1CCN(Cc2ccccc2)CC1	52.9	0	0	0	0
SMILES	D2 antag	D2 PAM-1	D2 ag-1	D2 ag-2	D2 PAM-2
CCOc1ccc(Cl)cc1C1CC(=O)Nc2cc(OC)c(OC)c(OC)c21 (centres undefined)	-	-	0	-	0
CC(C)(C)C(=O)Nc1cc2c3c(c1)CCC(=O)N3CCC2	0	0	0	0	0
COc1ccc(CCNCc2c(C(=O)O)c(C)n(Cc3ccccc3C)c2C)c(OC)c1	-	-	0	-	0
COc1cccc(C(=O)CSc2nc3cccnc3n2C)c1	37.5	0	0	0	0
CCOC(=O)N1CCN(C(=O)c2c(O)c3cccc4c3n(c2=O)CC4)CC1	0	0	0	0	37
CN(C)S(=O)(=O)c1ccc2c(c1)N(CC(=O)N1CCN(c3ccc(F)cc3)CC1)CCS2	-	-	0	-	0

Screening data as filed in PubChem.
